Laboratory results from article PMC5540273 (PLoS ONE, 2017).

Experiments:
YANK1 = tested on: T1, YANK1
T1 construct: gene STK32A

AAK1 = details: concentration: 1 μM, replicates: in singlicate; n = 1
ABL1-nonphosphorylated = details: concentration: 1 μM, replicates: in singlicate; n = 1
ABL1-phosphorylated = details: concentration: 1 μM, replicates: in singlicate; n = 1
ABL2 = details: concentration: 1 μM, replicates: in singlicate; n = 1
ACVR1B = details: concentration: 1 μM, replicates: in singlicate; n = 1
ACVR1 = details: concentration: 1 μM, replicates: in singlicate; n = 1
ACVR2A = details: concentration: 1 μM, replicates: in singlicate; n = 1
YSK4 = tested on: T2, YSK4
T2 construct: gene MAP3K19

p38-alpha = tested on: T3, p38-alpha
T3 construct: gene MAPK14

[1] = tested on: TYK2(JH2domain-pseudokinase)
YANK3 = tested on: T4, YANK3
T4 construct: gene STK32C

VEGFR2 = tested on: T5, VEGFR2
T5 construct: gene KDR
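Wherever %Inh is given: KINOMEscan kinase panel screen.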
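Wherever Kd is given: kd values determined as follow-up on hits from a single-replicate KINOMEscan panel screen.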

| Compound | Kd (YANK1) | %Inh (AAK1) | %Inh (ABL1-nonphosphorylated) | %Inh (ABL1-phosphorylated) | %Inh (ABL2) | %Inh (ACVR1B) | %Inh (ACVR1) | %Inh (ACVR2A) | Kd (YSK4) | Kd (ULK3) | Kd (p38-alpha) | Kd [1] | Kd (YANK3) | Kd (WEE2) | Kd (VEGFR2) |
| --- | --- | --- | --- | --- | --- | --- | --- | --- | --- | --- | --- | --- | --- | --- | --- |
| Cn1cncc1-c1ccc2ncnc(Nc3ccc(OCc4ccccc4)cc3)c2c1 [GW320571] | > 10000 nM | 2% | 0% | 10% | 10% | 2% | 22% | 16% | – | – | – | – | – | – | – |
| COC(=O)c1c(-c2ccccc2)c2cc(OC)ccc2c(=O)n1Cc1ccccc1 | – | 22% | 66% | 0% | 12% | 0% | 0% | 0% | – | – | – | – | – | – | – |
| O=C(Nc1n[nH]c2nc(-c3nccs3)c(Br)cc12)C1CC1 [SB-742251] | – | 15% | 0% | 22% | 7% | 0% | 6% | 0% | 210 nM | – | – | – | – | – | – |
| COc1cc(Nc2nccc(N3CCC(NC(=O)Nc4cc(C)ccc4C)C3)n2)cc(OC)c1OC (stereo not drawn) [GSK1379762] | – | 46% | 0% | 0% | 22% | 0% | 12% | 0% | – | 4300 nM | – | – | – | – | – |
| NC(=O)c1nnc2ccccc2c1N | – | 35% | 25% | 6% | 65% | 0% | 0% | 22% | 300 nM | – | – | – | – | – | – |
| COc1ccccc1-c1ccc2c(NC(=O)C3CC3)n[nH]c2n1 [SB-711239] | – | 9% | 0% | 88% | 0% | 18% | 0% | 29% | – | > 10000 nM | – | – | – | – | – |
| CN(C)CCN(C)C(=O)c1cc(-c2ccncc2)c(-c2ccc(Cl)c(O)c2)o1.Cl.Cl [SB-710397] | – | 6% | 2% | 6% | 17% | 0% | 0% | 0% | – | – | 740 nM | – | – | – | – |
| COc1ccc(CNC(=O)NC2CCN(c3ccnc(Nc4cc(OC)c(OC)c(OC)c4)n3)C2)cc1 (stereo not drawn) [GSK1379748] | – | 49% | 0% | 0% | 0% | 0% | 15% | 0% | – | 550 nM | – | – | – | – | – |
| Cc1ccccc1-n1cnc2c(N)ncnc21 [SKF-97510] | – | 1% | 100% | 3% | 0% | 0% | 10% | 0% | – | – | – | – | – | – | – |
| Cc1csc(-c2nc(Nc3ccncc3)c3ccccc3n2)n1 [GW869640] | – | 31% | 31% | 15% | 7% | 94.7% | 0% | 3% | – | – | – | 530 nM | – | – | – |
| CS(=O)(=O)c1ccc(-c2nc3n(c2-c2ccncc2)CCC3)cc1 [SKF-105942] | – | 14% | 0% | 8% | 9% | 0% | 10% | 0% | – | – | – | – | > 10000 nM | – | – |
| Cc1ccc(NC(=O)Nc2cccc(Cl)c2)cc1-c1ccc(C(=O)Nc2ccncc2)cc1 [GSK1398468] | – | 37% | 0% | 1% | 17% | 0% | 0% | 0% | 61 nM | – | – | – | – | – | – |
| O=C(Nc1ccccc1)Nc1cccc(Oc2ccc3nccn3n2)c1 | – | 0% | 89% | 6% | 31% | 0% | 0% | 0% | 270 nM | – | – | – | – | – | – |
| CCn1c(-c2cccnc2O)nc2cnccc21 [SB-736715] | – | 0% | 43% | 0% | 4% | 0% | 0% | 0% | – | – | – | – | – | > 10000 nM | – |
| Cn1ccc2ncnc(Oc3ccc(NC(=O)Nc4ccccc4)cc3)c21 | – | 0% | 26% | 0% | 0% | 0% | 0% | 0% | 170 nM | – | – | – | – | – | 45 nM |
| COc1ccccc1CNC(=O)c1cc(C(=O)c2ccccc2C)c[nH]1 [GSK364507] | – | 2% | 0% | 0% | 21% | 0% | 0% | 0% | – | – | 270 nM | – | – | – | – |
| C[C@@H]1CCCCN1c1cc(-c2ccc3c(N)n[nH]c3c2)nc(N)n1 [GSK2258759] | – | 43% | 0% | 0% | 0% | 0% | 24% | 0% | – | – | 2100 nM | – | – | – | – |
